The results in this text go back to PubChem BioAssay AID1259421 (Broad Institute, 2018).

The structures appear in SMILES notation. “And” between values parts separate entries of the source, which are not always exact repeats. Equal entries are not always repeated. Hit rate of the full screen: of about 6,400 compounds, about 610 (9.5%) were called active. Cut-off read from the data, not from the text of the source: active = activity change below about -70%; inconclusive = no clear call, values can overlap the other calls; inactive = above that. The list comes from a sample in which actives are over-represented; it also holds similar structures and randomly drawn compounds. More than one record can exist for a structure, and the calls need not agree.

The experiment in a line: Toxoplasma gondii ME49Luc growth in HeLa cells, luciferase, no IFN-y, primary screen (AID 1259421). Particulars: T. gondii ME49Luc in HeLa, 72 h, stronger effect = lower value, concentration not given here.
Take `CCCOc1ccc(S(=O)(=O)N2CCN(CCO)CC2)cc1-c1nc2c(CCC)cn(CC)c2c(=O)[nH]1`: the activity change, negative = inhibition is 0.0881% (inactive). On to `CN[C@@H]1C[C@H]2O[C@@](C)([C@@H]1OC)n1c3ccccc3c3c4c(c5c6ccccc6n2c5c31)C(=O)N[C@H]4O`, for which the activity change, negative = inhibition is -88.9% (active).

As for `O=C(COc1ccc(C(=O)c2ccccc2)cc1)NC1CCN(Cc2ccccc2)CC1`, the activity change, negative = inhibition is -17.8% (inactive). For `COc1cc(CCc2cc(NC(=O)c3ccc(N4C[C@@H](C)N[C@@H](C)C4)cc3)n[nH]2)cc(OC)c1`, the activity change, negative = inhibition is -81.1% (active). Take `Cn1cc(C(F)(F)F)nc1-c1ccc(OCC(O)CNCCOc2ccc(O)c(C(N)=O)c2)cc1` (stereo unspecified): the activity change, negative = inhibition is 1.01% (inactive). As for `C/C(=C/c1ccc(C(=O)O)cc1)c1ccc2c(c1)C(C)(C)CCC2(C)C`, the activity change, negative = inhibition was -3.41% (inactive).

Regarding `NCCCCCC(O)(P(=O)(O)O)P(=O)(O)O`, the activity change, negative = inhibition was 13% (inactive). Consider `CC(=O)C1(O)Cc2c(O)c3c(c(O)c2C(OC2CC(N)C(O)C(C)O2)C1)C(=O)c1c(O)cccc1C3=O` (stereo unspecified), for which the activity change, negative = inhibition is -82.5% (active). As to `COc1c(C)c2c(c(O)c1C/C=C(\C)CCC(=O)OCCN1CCOCC1)C(=O)OC2`, the activity change, negative = inhibition is -75.2% (active) and -92% (active). Take `CC(=O)OCC(=O)[C@H]1CC[C@H]2[C@@H]3CCC4=CC(=O)CC[C@]4(C)[C@H]3CC[C@]12C`: the activity change, negative = inhibition is -73.9% (active) and -75.9% (active). On to `CCC(c1ccc(O)cc1)C(CC)c1ccc(O)cc1` (stereo unspecified), for which the activity change, negative = inhibition was 14.8% (inactive). To `COC(=O)C(CCCN=C(N)N)NC(=O)CCCc1c(-c2ccccc2)[nH]c2c(F)cc(F)cc12` (stereo unspecified) belongs 11.7% (inactive); to `CC(C)C[C@@H](NC(=O)OCC1c2ccccc2-c2ccccc21)C(=O)O`, 145% (inactive) and 359% (inactive); to `CC(C)[C@H](CO)Nc1nc(Nc2cc(N)cc(Cl)c2)c2ncn(C(C)C)c2n1`, -82.6% (active). `CC(C)(C)CC(C)(C)c1ccc(OCCOCC[N+](C)(C)Cc2ccccc2)cc1`: the activity change, negative = inhibition is -84.1% (active) and 4.83% (inactive). In the case of `CC12CCC(C(=O)N(CCCCN3CCN(c4ccccn4)CC3)C1=O)C2(C)C` (stereo unspecified), the activity change, negative = inhibition is -4.45% (inactive). To `Cc1ccc2c(=O)c3cccc(CC(=O)O)c3oc2c1C` belongs 9.87% (inactive). For `CN(C)CCN1C(=O)c2cccc3cc(NC(N)=O)cc(c23)C1=O`, the activity change, negative = inhibition is 5.35% (inactive). For `Oc1ccc(Cl)c2cccnc12`, the activity change, negative = inhibition was 17.5% (inactive) and 6.79% (inactive). As for `COc1cc(/C=C/c2ccc(OC)cc2OC)cc(OC)c1`, the activity change, negative = inhibition was -58.6% (inactive) and -57.8% (inactive).

As to `CCOc1ccccc1O[C@H](c1ccccc1)[C@H]1CNCCO1` (racemic), the activity change, negative = inhibition was 8.34% (inactive). For `CC(=O)OCC(=O)[C@@]1(O)[C@H](OC(C)=O)CC2C3CCC4=CC(=O)C=C[C@]4(C)[C@@]3(F)[C@@H](O)C[C@@]21C` (stereo partly specified), the activity change, negative = inhibition is -7.39% (inactive). `CN[C@@H]1C(OC2[C@H](O[C@H]3[C@H](O)[C@@H](O)[C@H](N=C(N)N)[C@@H](O)[C@@H]3N=C(N)N)OC(C)[C@]2(O)CO)OC(CO)C(O)C1O` (stereo partly specified): the activity change, negative = inhibition was 3.82% (inactive). As to `CNC(=O)c1cccc2cc(Oc3ccnc4cc(OCC5(N)CC5)c(OC)cc34)ccc12`, the activity change, negative = inhibition is -25% (inactive). To `O=c1[nH]cnc2c1cnn2[C@@H]1O[C@H](CO)[C@H](O)C1O` (stereo partly specified) belongs 19.3% (inactive); to `CN([NH2+][O-])C(=O)N[C@@H]1[C@@H](O)[C@H](O)[C@@H](CO)O[C@@H]1O`, -1.36% (inactive). To `CCN(CC)CCCCC(NC(=O)c1ccc([N+](=O)[O-])cc1)c1ccccc1` (stereo unspecified) belongs 34.1% (inactive). Take `CCCC(=O)N1CCCN(c2nc(N)c3cc(OC)c(OC)cc3n2)CC1`: the activity change, negative = inhibition was 13% (inactive). As for `CCCCc1nc2ccn(CC(=O)N(C)C)c(=O)c2n1Cc1ccc(-c2ccccc2-c2nn[nH]n2)cc1`, the activity change, negative = inhibition was 18.6% (inactive) and -0.527% (inactive). Regarding `C[C@]12CC[C@@H]3c4ccc(O)cc4CC[C@H]3[C@@H]1CC[C@@H]2O`, the activity change, negative = inhibition was -81.4% (active) and -83.1% (active). As for `N#Cc1ccncn1`, the activity change, negative = inhibition is 17.2% (inactive). `COc1cc(OC)c2ccc(=O)oc2c1`: the activity change, negative = inhibition was 1.05% (inactive). On to `CN(C)CCCCC(=O)Nc1ccc(NC(=S)NC(=O)c2ccc(C(C)(C)C)cc2)cc1`, for which the activity change, negative = inhibition is 78.2% (inactive). `CC(C)N=C(N)/N=C(\N)Nc1ccc(Cl)cc1`: the activity change, negative = inhibition is 13.8% (inactive) and 11.1% (inactive).

Take `CCCCc1oc2ccc(NS(C)(=O)=O)cc2c1C(=O)c1ccc(OCCCN(CCCC)CCCC)cc1`: the activity change, negative = inhibition is -83.6% (active). For `CO[C@@H]1[C@H](O)[C@@H](CO)O[C@H]1n1cnc2c(NC3CCCCC3)ncnc21`, the activity change, negative = inhibition is 2.27% (inactive). Turning to `CC(=O)OCC(=O)[C@@]1(O)CCC2C3CCC4=CC(=O)C=C[C@]4(C)[C@@]3(F)[C@@H](O)C[C@@]21C` (stereo partly specified), the activity change, negative = inhibition was -18.2% (inactive). Turning to `CCCCCCCCc1ccc(-c2ccc(C(=O)O)cc2)cc1`, the activity change, negative = inhibition is 18% (inactive). For `CN1C2CC(OC(=O)[C@H](CO)c3ccccc3)C[C@H]1[C@H]1OC21` (stereo partly specified), the activity change, negative = inhibition is 1.54% (inactive). Turning to `CCc1cn([C@H]2C[C@H](O)[C@@H](CO)O2)c(=O)[nH]c1=O`, the activity change, negative = inhibition was 13.9% (inactive).

For the molecule `O=C(c1ccc(OCCCc2cnc[nH]2)cc1)C1CC1`, the activity change, negative = inhibition is 31.1% (inactive).

Turning to `CN(CCc1ccc(Cl)c(Cl)c1)CCN1CCCC1`, the activity change, negative = inhibition was 14.6% (inactive). For the molecule `CC1(C)Oc2ccc(C#N)cc2[C@H](N2CCCC2=O)[C@H]1O` (racemic), the activity change, negative = inhibition is 17% (inactive). For `COC(=O)C1[C@H]2C[C@H]3c4[nH]c5ccccc5c4CCN3C[C@@H]2CC[C@@H]1O` (stereo partly specified), the activity change, negative = inhibition is -3.89% (inactive). For `c1ccc(-c2nn3c(c2-c2ccnc4cc(OCCN5CCOCC5)ccc24)CCC3)nc1`, the activity change, negative = inhibition is -32.4% (inactive). With `CCCCC(F)(F)C(=O)CC[C@H]1[C@H](O)CC(=O)[C@@H]1CCCCCCC(=O)O`, the activity change, negative = inhibition was 34.9% (inactive) and 7.68% (inactive). To `O=c1[nH]c(=O)n([C@H]2C[C@H](O)[C@@H](CO)O2)cc1C(F)(F)F` belongs -19.7% (inactive) and 1.85% (inactive).

Consider `N[C@@H](C(=O)O)[C@@H](OCc1ccccc1)C(=O)O` (racemic), for which the activity change, negative = inhibition was 8.74% (inactive). Take `CCOC(=O)/C(=N/O)c1csc(N)n1`: the activity change, negative = inhibition was 7.65% (inactive).

Turning to `CC(C)CC(NC(=O)OCC1c2ccccc2-c2ccccc21)C(=O)O` (stereo unspecified), the activity change, negative = inhibition was -4.74% (inactive).

As to `CC(C)(c1ccc(O)cc1)c1ccc(O)cc1`, the activity change, negative = inhibition is 6.99% (inactive). As for `COc1ccccc1OC(=O)C(C)c1ccc(CC(C)C)cc1` (stereo unspecified), the activity change, negative = inhibition was -39.2% (inactive).

`Cc1[nH]nc2ccc(-c3cncc(OC[C@@H](N)Cc4ccccc4)c3)cc12`: the activity change, negative = inhibition is -82.2% (active). For the molecule `COC12CC(COC(=O)c3cncc(Br)c3)CN(C)C1Cc1cn(C)c3cccc2c13` (stereo unspecified), the activity change, negative = inhibition was 13.7% (inactive). As for `NCCCCCc1cnc[nH]1`, the activity change, negative = inhibition is 11% (inactive). To `CNC(=O)c1cnn(-c2nc(N)c3ncn([C@@H]4O[C@H](CO)C(O)C4O)c3n2)c1` (stereo partly specified) belongs 7.49% (inactive); to `N#CC[C@H](C1CCCC1)n1cc(-c2ncnc3[nH]ccc23)cn1`, 27.9% (inactive) and 17.6% (inactive). For `COc1cccc2c1C(=O)c1c(O)c3c(c(O)c1C2=O)C[C@@](O)(C(C)=O)C[C@@H]3OC1CC(N)C(O)C(C)O1` (stereo partly specified), the activity change, negative = inhibition was -89.8% (active).

On to `Cc1ccc(O)c(N=Nc2ccccc2)n1`, for which the activity change, negative = inhibition is 8.22% (inactive) and 3.77% (inactive).

For `C=CC(=O)Nc1cccc(Oc2nc(Nc3ccc(N4CCN(C)CC4)cc3OC)ncc2Cl)c1`, the activity change, negative = inhibition is -35.2% (inactive). Turning to `CNC(=O)[C@H]1O[C@@H](n2cnc3c(NCc4cccc(I)c4)nc(Cl)nc32)[C@H](O)[C@@H]1O`, the activity change, negative = inhibition was -25.8% (inactive). To `CC(C)(O)CC[C@@H](O)[C@](C)(O)C1CC[C@@]2(O)C3=CC(=O)C4C[C@@H](O)[C@@H](O)C[C@]4(C)C3CC[C@]12C` (stereo partly specified) belongs 12.6% (inactive). With `Cc1ccccc1N1CCN(S(=O)(=O)CC23CCC(C[C@@H]2NC(=O)[C@@H](N)CCS(C)(=O)=O)C3(C)C)CC1` (stereo partly specified), the activity change, negative = inhibition was 1.28% (inactive) and 5.87% (inactive). `O=C(NC1CCCCC1)NC1CCCCC1`: the activity change, negative = inhibition was 10.9% (inactive).

On to `CO/N=C(/C(=O)N[C@@H]1C(=O)N2C(C(=O)O)=C(C[n+]3cccc4c3CCC4)CS[C@H]12)c1csc(N)n1`, for which the activity change, negative = inhibition was 14.5% (inactive).

With `N[C@@H]1CCN(O)C1=O`, the activity change, negative = inhibition was 15% (inactive). As to `Oc1c(I)cc(I)c2cccnc12`, the activity change, negative = inhibition was -8.85% (inactive) and -77.3% (active). In the case of `C#C[C@]1(O)CCC2C3CCC4=CC(=O)CC[C@@H]4C3CC[C@@]21CC` (stereo partly specified), the activity change, negative = inhibition was -16.7% (inactive). Take `COc1cc(/C=C/C(=O)O[C@H]2CC[C@]34CC35CC[C@]3(C)[C@@H](C(C)CCC=C(C)C)CC[C@@]3(C)C5CCC4C2(C)C)ccc1O` (stereo partly specified): the activity change, negative = inhibition was 9.65% (inactive).

With `COc1cc2c(cc1OC)C(=O)OC2`, the activity change, negative = inhibition is -0.409% (inactive). Regarding `CCOc1ccc(Cc2nccc3cc(OCC)c(OCC)cc23)cc1OCC`, the activity change, negative = inhibition was -67.8% (inactive) and -79.8% (active). Consider `Oc1ccc([C@@H]2Oc3ccc(O)cc3[C@@H]3CCC[C@@H]32)cc1`, for which the activity change, negative = inhibition is 6.56% (inactive). For the molecule `O=C1c2cccc(O)c2C(=O)c2c(O)cccc21`, the activity change, negative = inhibition was 3.71% (inactive) and 0.722% (inactive). On to `COc1ccc(NC(=O)c2ccc(-c3ccc(-c4noc(C)n4)cc3C)cc2)cc1N1CCN(C)CC1`, for which the activity change, negative = inhibition is -78.7% (active) and -44.9% (inactive). Regarding `N#C/C(=C(\N)Sc1ccc(N)cc1)c1ccccc1C(F)(F)F`, the activity change, negative = inhibition is 9.63% (inactive). As for `COc1cc([C@@H]2c3cc4c(cc3C(OC3OC5COC(C)OC5C(O)C3O)C3OCC(=O)[C@@H]32)OCO4)cc(OC)c1O` (stereo partly specified), the activity change, negative = inhibition is -24.1% (inactive).

Consider `O=c1[nH]c(=O)n([C@H]2C[C@H](O)[C@@H](CO)O2)cc1F`, for which the activity change, negative = inhibition is -81.1% (active).

`O=C(O)c1ccc2cc(-c3ccc(O)c(C45CC6CC(CC(C6)C4)C5)c3)ccc2c1`: the activity change, negative = inhibition is -56% (inactive). On to `COc1cc(/C=C(/C#N)C(N)=O)cc(CSc2nc3ccccc3s2)c1O`, for which the activity change, negative = inhibition was 0.785% (inactive).

With `C#Cc1cccc(Nc2ncnc3cc(OCCOC)c(OCCOC)cc23)c1`, the activity change, negative = inhibition was -1.64% (inactive) and -10.5% (inactive). To `C1CCN2C[C@@H]3C[C@H](CN4CCCC[C@@H]34)[C@H]2C1` belongs 13.5% (inactive).
